# Reference: PubChem BioAssay (Tox21)
# Inconclusive results are not listed. Active and inactive are the calls of the source. The call rests on the fitted dose curve; in most records, active means well fitted inhibition curve with a large enough effect in the repeat runs; inconclusive means weak or mixed curves, or effect the other way; inactive means no such curve, though single readings can be large or run the other way.
# Biological target: Androgen receptor (Homo sapiens) (UniProt P10275)
# Assay: qHTS assay to identify small molecule antagonists of the androgen receptor (AR) signaling pathway using the MDA cell line (AID 743042; further: nearly all actives have a fitted effect of over 55% in size)
# Conditions: MDA-kb2 AR-luc, MMTV luciferase, R1881 antagonist, 16 h; series mostly up to 70.3 µM; activity change, negative = inhibition: at the top concentration
# Summary of the method: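 MDA-kb2 breast carcinoma cells carrying MMTV-luciferase (AR/GR responsive) were co-treated with compounds and the agonist R1881 for 16 h at 37C. Inhibition read as ONE-Glo luminescence; CellTiter-Fluor fluorescence measured in parallel for cytotoxicity.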
# On the % scale 0 is the no-effect control and ±100 the full control effect; potency means the concentration at half of the fitted maximal effect.
# Chain of Androgen receptor (Homo sapiens) (P10275 whole entry, looked up): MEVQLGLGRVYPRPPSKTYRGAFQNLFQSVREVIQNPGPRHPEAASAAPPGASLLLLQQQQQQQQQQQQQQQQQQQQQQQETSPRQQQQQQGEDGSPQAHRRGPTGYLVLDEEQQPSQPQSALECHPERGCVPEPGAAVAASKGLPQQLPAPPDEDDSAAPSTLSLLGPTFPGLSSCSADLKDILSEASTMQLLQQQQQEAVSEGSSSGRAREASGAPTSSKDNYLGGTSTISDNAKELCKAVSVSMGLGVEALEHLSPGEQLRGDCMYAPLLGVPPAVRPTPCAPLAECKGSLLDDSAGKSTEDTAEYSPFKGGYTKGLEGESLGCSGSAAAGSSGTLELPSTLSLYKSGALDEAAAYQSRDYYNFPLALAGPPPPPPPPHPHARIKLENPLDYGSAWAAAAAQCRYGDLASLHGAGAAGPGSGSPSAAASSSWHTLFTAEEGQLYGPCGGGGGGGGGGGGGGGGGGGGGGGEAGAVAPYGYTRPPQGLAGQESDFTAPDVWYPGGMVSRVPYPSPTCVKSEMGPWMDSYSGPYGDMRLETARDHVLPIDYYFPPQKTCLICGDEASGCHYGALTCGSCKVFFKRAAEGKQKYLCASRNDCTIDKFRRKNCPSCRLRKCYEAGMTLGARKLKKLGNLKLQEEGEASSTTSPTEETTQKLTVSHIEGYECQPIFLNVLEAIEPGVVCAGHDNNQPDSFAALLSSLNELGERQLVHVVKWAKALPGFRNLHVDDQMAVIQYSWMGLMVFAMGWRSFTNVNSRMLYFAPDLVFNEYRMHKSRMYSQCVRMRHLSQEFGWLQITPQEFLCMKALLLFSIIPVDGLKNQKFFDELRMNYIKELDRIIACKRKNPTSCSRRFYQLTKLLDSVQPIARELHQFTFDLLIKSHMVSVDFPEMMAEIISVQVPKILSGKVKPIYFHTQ
Structure (SMILES),Potency,"activity change, negative = inhibition"
c1cc(N(CC2CO2)CC2CO2)ccc1Cc1ccc(N(CC2CO2)CC2CO2)cc1 (centres undefined),27.3 µM (active),–
O=c1cc(-c2ccccc2)oc2ccc3ccccc3c12,–,78.3% (inactive)
OC(CCN1CCCC1)(c1ccccc1)C1CCCCC1 (centres undefined),–,1.96% [at 32.5 µM] (inactive)
O=C(OC(=O)c1ccccc1)c1ccccc1,–,1.54% [at 95 µM] (inactive)
O=C(CCc1ccc(O)cc1)c1c(O)cc(O)cc1O,–,0.279% [at 95 µM] (inactive)
C/C=C/C=C/C=O,–,10% (inactive)
CCC(=O)OC,–,1.99% [at 95 µM] (inactive)
O=[N+]([O-])c1cc(C2CCCCC2)c(O)c([N+](=O)[O-])c1,12.2 µM (active),–
CC1=Nc2ccc3ccccc3c2C1(C)C,–,-17.2% (inactive)
